About 5,500 (1.4%) of roughly 400,000 compounds were called active. Inconclusive results (about 9%) are left out. This excerpt belongs to a sample that is enriched for actives. A number with no mark means an inactive call. The call rests on the fitted dose curve; in most records, active means well fitted cell-killing curve with a large enough effect; inconclusive means small, poorly fitted or top-dose-only effect, or effect the other way; inactive means flat fitted curve, though single readings scatter.
Test: qHTS assay for MDR1-selective chemotherapeutics: Primary screen using the parental adenocarcinoma cell KB-3-1; further: nearly all actives have a fitted effect of over 60% in size
Details: KB-3-1 viability, CellTiter-Glo ATP luminescence, 72 h; series mostly up to 46.1 µM; activity change, negative = cytotoxic: at the top concentration
In short: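 Cytotoxicity in the drug-sensitive parental line KB-3-1 was scored as loss of CellTiter-Glo luminescence following 72 h incubation with compound. Values come from curve fitting of normalized concentration-response data.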
On the % scale 0 is the no-effect control and ±100 the full control effect; potency means the concentration at half of the fitted maximal effect.

Row | SMILES | activity change, negative = cytotoxic [%] | Potency
1 | CCc1ccccc1NC(=O)Cc1ccc(NC(=O)N2CCCCc3ccccc32)cc1 | 0 | 
2 | CCOC(=O)c1cc2occc2n1CC(=O)N1CCN(C(=O)c2ccco2)CC1 | 1.25 | 
3 | CCCN(CCC)C(=O)C(Cc1ccccc1)NS(=O)(=O)c1ccc2c(c1)c(=O)n(C)c(=O)n2C (stereo not given) | 1 | 
4 | COc1cccc(-n2c(SCC(=O)NC3CCCCC3)nc3n[nH]c(C)c3c2=N)c1 |  | 13 µM (active)
5 | Cn1nc(C(F)(F)F)c(C(=O)Nc2cccc(C(F)(F)F)c2)c1SCc1ccc(Cl)cc1 |  | 16.4 µM (active)
6 | COc1ccc(C2C(C#N)=C(/N=C/N3CCOCC3)OC3=C2C(=O)CC(C)(C)C3)cc1OC (stereo not given) | 7.96 | 
7 | CCOC(=O)c1c(C)oc2nc(C)nc(Nc3ccc(CC)cc3)c12 | 1.97 | 
8 | COc1ccc(-c2nc3ccccc3o2)cc1NC(=O)c1cc([N+](=O)[O-])ccc1N1CCOCC1 | 4.59 | 
9 | CCOc1ccc(N(CC(=O)OC)S(=O)(=O)c2c(C)noc2C)cc1 | 7.88 | 
10 | C(=Nc1ccc(/C=C/c2ccnc3ccccc23)cc1)c1cc2c3c(c1)CCCN3CCC2 | 0 | 
11 | Cc1ccc(CNC(=O)CCC(=O)N2Cc3ccccc3Oc3ncccc32)cc1 | -0.423 | 
12 | CNC(=O)c1ccc(-c2nc(CN3CCc4ccccc43)c(C)o2)cc1 | -9.03 | 
13 | S=c1[nH]c(=S)c2n[nH]nc2[nH]1 | -28.9 | 
14 | COc1ccc(Cn2c(=O)sc3ccccc32)cc1OC |  | 14.6 µM (active)
15 | C=CC(=O)OCCOCCOCCOCCOC(=O)C=C |  | 10.3 µM (active)
16 | CCc1ccc(S(=O)(=O)n2ccnc2)cc1 | 16.3 | 
17 | Cc1ccc(CNC(=O)c2cc(-c3ccccc3C)n(CC3CC(c4cccc([N+](=O)[O-])c4)=NO3)n2)cc1 (stereo not given) | 6.56 | 
18 | CC1CCN(C(=O)c2cccc(S(=O)(=O)N3CCCc4ccccc43)c2)CC1 | -18.9 | 
19 | O=C(CCc1nc(CN2CCN(S(=O)(=O)c3ccc(Cl)cc3)CC2)no1)N1CCCCC1 | 10.5 | 
20 | Cc1cccc(-c2nnc(SCC(=O)N3CCCc4ccccc43)o2)c1 | 0.542 | 
21 | Cc1ccc(-c2cc(=O)c3ccc(F)cc3[nH]2)cc1 | 0 | 
22 | CCC(=O)N1CCc2cc(CNC(=O)Nc3ccccc3Cl)ccc21 | -20.1 | 
23 | COc1ccc(-n2nnc(-c3nsc(NC(=O)c4ccc(C)c(C)c4)n3)c2C)cc1Cl | 1.71 | 
24 | Cc1cccc(-c2nc(SCC(=O)Nc3cc(C)on3)c3c(=O)n(C)c(=O)n(C)c3n2)c1 | 17.7 | 
25 | Cc1cc(-c2ccc(S(=O)(=O)N3CCN(c4cccc(C(F)(F)F)c4)CC3)s2)on1 |  | inactive

Row | SMILES | activity change, negative = cytotoxic [%] | Potency
26 | COc1ccc(C2c3c(oc4ccccc4c3=O)C(=O)N2Cc2ccc3c(c2)OCO3)cc1 (stereo not given) | -6.25 | 
27 | Cc1cccc(C(=O)Nc2ccc(-c3nc4ccccc4s3)c(C)c2)c1 | 1.57 | 
28 | COc1cc(OC)c(C2C=C(C(=O)O)Nc3ncnn32)cc1OC (stereo not given) | -2.08 | 
29 | COc1ccc(-n2c(SCC(=O)Nc3ccc(Cl)c(C)c3)nc3n[nH]c(C)c3c2=N)cc1 | -0.218 | 
30 | CCC(=C/c1sc2ccc3ccccc3c2[n+]1C)/C=C1\Sc2ccc3ccccc3c2N1C |  | 9.2 µM (active)
31 | CNc1cncc(-c2ccc(NS(C)(=O)=O)cc2)n1 |  | 2.91 µM (active)
32 | CCn1c(C(O)c2cc(OC)ccc2OC)nc2ccccc21 (stereo not given) | 11.1 | 
33 | CCN(CC)c1ccc(/C=N/NC(=O)c2cnccn2)c(O)c1 |  | 0.731 µM (active)
34 | CC(C)c1ccc(NC(=O)c2ccc3c(O)c(S(=O)(=O)c4ccccc4)c(=O)[nH]c3c2)cc1 | 5.99 | 
35 | O=C(CCc1ccccc1)NCc1ccc2c(c1)CCN2C(=O)c1ccccc1 | -4.5 | 
36 | Cn1nc(-c2ccccc2)c(CO)c1Sc1ccccc1 | 3.21 | 
37 | Cc1csc(NC(=S)Nc2cccc(Cl)c2)n1 |  | 20.6 µM (active)
38 | Cc1c(C(=O)Nc2ccccc2)sc2nc3n(c(=O)c12)CCCCC3 | 9.47 | 
39 | COc1ccc(-c2cccc(NS(=O)(=O)c3cc(C)c(OC)c(C)c3C)c2)nn1 |  | 3.66 µM (active)
40 | CCc1ccc(N(CC)C(=O)CCn2cnc3onc(-c4ccc(F)cc4)c3c2=O)cc1 | 1.49 | 
41 | COc1cccc(C(=O)NCc2ccc3c(c2)CCN3C(=O)c2ccncc2)c1 | 4.3 | 
42 | Cc1cccc(Cn2c(SCc3ccc(C(=O)N4CCC(C)CC4)cc3)nc3ccncc32)c1 |  | 23.1 µM (active)
43 | N#C/C=C/N1CCN(Cc2ccc3c(c2)OCO3)CC1 | 16 | 
44 | COc1ccc(C(=O)c2oc3ccccc3c2NC(=O)COc2cccc(C)c2)cc1 | 4.39 | 
45 | Cc1ccc(C(=O)C[n+]2cc(-c3ccccc3)n3c2CCCCC3)cc1 |  | 8.2 µM (active)
46 | CCOc1cc(NC(=O)Nc2ccccc2)c(OCC)cc1NC(=O)CC | 1.09 | 
47 | O=C(CSc1ccccc1)Nc1ccc(C(=O)Nc2cccc(O)c2)cc1 | -0.55 | 
48 | CCOc1ccc(-c2n[nH]c3c2C(c2ccccc2OC)N(c2ccc(Br)cc2)C3=O)cc1 (stereo not given) | 3.38 | 
49 | CCOc1ccccc1CNC(=O)c1cnc2c(-c3ccc(OCC)c(OCC)c3)c(C)nn2c1C | 4.74 | 
50 | Cc1ccc(C)c(S(=O)(=O)n2nc(C)c(S(=O)(=O)N3CCC(C)CC3)c2C)c1 | -3.25 | 
